# From PubChem BioAssay
# HCV inhibitor: HCV inhibition | Huh7.5.1 HCVcc-Cre infection, luciferase reporter, 44 h | Potency, µM (highest dose often 41.8 µM), for the others: at the top dose activity change, negative = inhibition, hits mostly inhibitors | 340,000 compounds, 3.4% hits; further: potency means the concentration at half of the fitted maximal effect; on the % scale 0 is the no-effect control and ±100 the full control effect
#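 HCVcc-Cre virus at an moi near 0.5 was added right after compound to cells cultured 4 h from seeding (1,000 cells/well). Luciferase activity was determined 44 h later, 15 min after substrate addition at RT.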
# Sm TGR block: S. mansoni TGR enzyme inhibition | purified TGR, DTNB reduction, TNB absorbance 405 nm | Potency, µM (titrated, usually from 114 µM), for inactives: top-dose activity change, negative = inhibition, usual class: inhibitors | 360,000 compounds, 3% hits; further: potency means the concentration at half of the fitted maximal effect; on the % scale 0 is the no-effect control and ±100 the full control effect; nearly all actives have a fitted effect of over 60% in size
#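 TGR 20 nM + NADPH 100 uM (dispensed conc.), cpd preinc 15 min RT; start with NADPH (500 uM addition) then DTNB (15 mM addition). Kinetic TNB absorbance, 405 nm filter. Four-parameter Hill fit across titration.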
# Pf growth 96h: P. falciparum growth inhibition at 96 hours. P. falciparum luciferase reporter growth, 96 h. Potency, µM (titrated, usually from 28.7 µM), inactives show at the highest dose activity change, negative = inhibition, hits mostly inhibitors. 320,000 compounds, 6.9% hits; further: potency means the concentration at half of the fitted maximal effect; on the % scale 0 is the no-effect control and ±100 the full control effect
#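 Delayed-death screen, second-generation endpoint: infected erythrocytes, 2% hematocrit, 0.05% parasitemia final; 96 hours at 37 C, 5% CO2; luciferase detection reagent; luminescence decrease equals reduced growth.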
# HCMV inh: blocks human cytomegalovirus replication. HFF cells, HCMV-luciferase reporter, 72 h; hits give low values. activity change, negative = inhibition, % at 57.5 µM. 410,000 compounds, 4.5% hits; in the data active means activity change below about -60%; inconclusive means no clear call, values can overlap the other calls; inactive means above about -39%; further: on the % scale 0 is the no-effect control and ±100 the full control effect
#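 Screen run at 2 compound doses on HFFs infected with reporter HCMV, MOI 1 PFU/cell. Luciferase activity from cell lysates at 72 h post infection gave inhibition relative to buffer-only and Salinomycin wells.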
# SARS PLP yeast: blocks SARS-CoV papain-like protease in a yeast assay; AID 485353; 330,000 compounds, 0.19% hits; S. cerevisiae expressing SARS-CoV PLpro, growth rescue; Potency, µM (series often up to 32.9 µM), for the others: at the top dose activity, positive = growth rescue, most hits filed as activators; calls by dose curve; further: potency means the concentration at half of the fitted maximal effect; 0% is about no effect; nearly all actives have a fitted effect of over 55% in size
# Pf growth 48h: P. falciparum growth inhibition at 48 hours (one generation); AID 504832; 310,000 compounds, 5.9% hits; P. falciparum luciferase growth in erythrocytes, 48 h; Potency, µM (highest dose often 28.7 µM), for the others: at the highest dose activity change, negative = inhibition, actives largely listed as inhibitors; further: potency means the concentration at half of the fitted maximal effect; on the % scale 0 is the no-effect control and ±100 the full control effect
#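 A one-generation exposure of luciferase-tagged malaria parasites in RPMI 1640/Albumax erythrocyte culture, 37 C and 5% CO2. Inhibition is inferred from decreased luminescence after adding detection reagent.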
# An asterisk follows results filed as active; ? = inconclusive; · = no result given; [ ] = dose if it differs, or a comment. This is a sample that favours compounds with a hit; in the whole collection about 15% have one here. Unless noted, the call rests on the fitted dose curve; in most records, active means well fitted curve in the direction sought with a large enough effect; inconclusive means small, poorly fitted or top-dose-only effect, or another doubt; inactive means no such curve, though single readings can be large; an effect the other way counts as inactive or inconclusive.
SMILES,HCV inhibitor,Sm TGR block,Pf growth 96h,HCMV inh,SARS PLP yeast,Pf growth 48h
CSCC[C@H](NC(=O)N1CCn2c1nc1ccccc12)C(=O)NCc1ccc(F)cc1,17%,2%,12µM*,0,2%,?
CN(C(=O)CSc1cc(C(=O)c2nccn2C)c2ccccc2n1)c1ccccc1,-25%,?,-16%,-99*,0%,?
O=C(NC1CCCC1)c1ccc(CS(=O)Cc2ccccc2Cl)o1 (configuration not stated),-22%,32µM*,-37%,0,3%,-19%
O=C(OC1C2CCC1C1CN(CCc3ccccc3)CC12)c1ccccc1 (configuration not stated),0%,-6%,?,-68*,-1%,?
O=C(NC1CC1)C1=C[C@@H](C2CC2)C[C@@H](OCCCCO)O1,20%,·,·,-9,·,·
COc1ccc(NC(=O)c2oc3ccccc3c2NC(=O)Cc2coc3cc(C)ccc23)cc1,·,2%,·,57,·,·
CC(C)NC(=O)Cn1c(=O)nc(-c2ccccc2)c2ccccc21,·,4%,·,49,·,·
CCOC(=O)CSc1nc2c(sc3ccccc32)c(=O)n1Cc1ccc(C)cc1,·,1%,·,-28,·,·
O=C(NCCN1CCCC1)c1cccc(Cl)c1,13%,9%,38%,-17,0%,8%
CCC(=O)N(CC(=O)Nc1sc(C)c(C)c1C(N)=O)C1CCCCC1,9%,-8%,7%,3,1%,-17%
O=C(c1ccc2c(c1)N(Cc1ccc(Cl)cc1)C(=O)c1ccccc1S2(=O)=O)N1CCCC1,·,-8%,·,-12,·,·
COc1ccc(CNc2cccc(F)c2)cc1Br,?,-6%,-23%,-14,-26%,·
CCCCCCn1c(SCC(=O)NC2CCS(=O)(=O)C2)nc2ccccc2c1=O (configuration not stated),·,·,·,52,·,·
CCOC(=O)C1=C(c2ccccc2)NC(SCC(=O)Nc2ccc(C)cc2)=C(C#N)C1c1ccco1 (configuration not stated),?,-11%,·,-1,·,?
CCN(CC)c1ccc2c(c1)CCCN2,11µM*,5µM*,10µM*,·,13µM*,10µM*
CC1(C)CC(NCCN2CCN(C3=CC(=C(C#N)C#N)CC(C)(C)C3)CC2)=CC(=C(C#N)C#N)C1,?,0%,?,-63*,0%,?
CCOC(=O)C(C)Oc1cccc2c(=O)n(CC(=O)NCc3ccc(F)cc3)ccc12 (configuration not stated),-3%,0%,19%,-65*,1%,-14%
CCCCCNC(=O)Cn1c(=O)c2c(ncn2CC(C)C)n(Cc2ccccc2)c1=O,-12%,7%,0%,10,-1%,?
O=C(N/N=C/c1ccc(-c2cccc([N+](=O)[O-])c2)o1)c1ccccc1O,-16%,1%,102%,9,-1%,?
O=C(CN1CCN(Cc2ccccc2)CC1)N1CCCc2c1c(=O)oc1ccc(O)cc21,?,-1%,-17%,-16,-1%,2.9µM*
CC(=O)c1ccc(NC(=O)c2ccccc2-c2ccccc2C(=O)O)cc1,8%,4%,4.7µM*,57,6%,0%
NC(=O)CSc1nc2cc3c(cc2c(=O)n1CCCCCC(=O)NCc1ccc2c(c1)OCO2)OCO3,·,1%,·,64,·,·
Cn1c(N)c(C(=O)COC(=O)Cc2cccc(C(F)(F)F)c2)c(=O)n(C)c1=O,9%,·,·,0,3%,·
Cc1nc2c(O)c3c(c(O)c2nc1C)C1C=CC3CC1,7.9µM*,·,·,-17,·,·
S=C(NCc1ccncc1)Nc1ccc(Br)cc1Cl,?,35µM*,-7%,-36,1%,-11%
SMILES,HCV inhibitor,Sm TGR block,Pf growth 96h,HCMV inh,SARS PLP yeast,Pf growth 48h
CCOc1cc(S(=O)(=O)N2CCC(Cc3ccccc3)CC2)c(OCC)cc1-n1cnnn1,?,0%,?,-13,-3%,13µM*
OC(c1ccc(F)c(F)c1)c1ncc(-c2ccc(Cl)cc2)[nH]1 (configuration not stated),·,·,·,-64*,·,·
O=C(CCC(=O)N1CCOCC1)Nc1ccc(Cl)c(Cl)c1,9%,-3%,4%,-23,3%,-17%
COc1ccccc1CN1C[C@@H]2C[C@@H](c3cccc(C)n3)N3CCC[C@@]23C1=O,2%,-24%,-6%,-27,1%,?
CCCCn1c(SCc2nnc(-c3ccccc3)o2)nc2c1c(=O)n(C)c(=O)n2C,·,7%,-6%,-66*,-3%,?
O=C(COc1ccc2ccc(=O)oc2c1)N1CCN(C(=O)C2COc3ccccc3O2)CC1 (configuration not stated),?,-30%,?,12,4%,?
Cc1ccc(OCc2nc3ccccc3n2C(C(=O)NC(C)(C)C)c2ccncc2)cc1 (configuration not stated),·,·,·,-1,·,·
COc1cc2cc(NC(C)=O)cc(NCc3ccccc3)c2cc1OC,-17%,35µM*,1%,28,2%,?
CCOc1cc2[nH]c(=O)n(CCCCC(=O)N3CCN(c4ccccc4OC)CC3)c(=O)c2cc1OCC,·,0%,·,2,·,·
CN(CCc1cn[nH]c1)C(=O)CC1C(=O)NCCN1Cc1ccccc1C(F)(F)F (configuration not stated),12%,35µM*,?,?,0%,33%
Cc1cccc(NC(=S)NCc2ccncc2)c1C,-5%,?,19%,17,-17%,-7%
C=CCNc1nc(-c2cccc(OC)c2O)nc2ccccc12,16µM*,-4%,?,11,5%,?
Cn1c(=O)c2c(nc(CN3CCC(C(N)=O)CC3)n2Cc2c(Cl)cccc2Cl)n(C)c1=O,-14%,6%,·,82,-1%,12µM*
CC12CCC(C(=O)N(CCCCN3CCN(c4ccccn4)CC3)C1=O)C2(C)C (configuration not stated),-4%,-8%,9.3µM*,-28,-5%,?
Cc1ccc(NS(=O)(=O)c2cccc3cccnc23)cc1Cl,?,-23%,24%,-94*,1%,-29%
CCCCn1c(N)c(N(CCOC)C(=O)CSc2nnc(-c3ccc(F)cc3)n2N)c(=O)[nH]c1=O,18%,-30%,5%,?,3%,15%
CCC(C)NS(=O)(=O)c1ccc(S(=O)(=O)Nc2cc3c(cc2C(C)=O)OCO3)cc1 (configuration not stated),14µM*,-13%,9.3µM*,-26,5%,20%
CCCCC(=O)NCCc1ccc(S(N)(=O)=O)cc1,4%,2%,-7%[5.75 µM],6,-2%,1%
COC(=O)c1ccccc1NC(=O)NCc1ccccc1,3%,3%,-12%,-23,-1%,?
Cn1nc(C(=O)Nc2cccc(S(=O)(=O)N3CCOCC3)c2)c2ccccc2c1=O,?,1%,-5%,178,-2%,?
